Most compounds without a hit are left out; they make up all but 19% or so of the library.
MCF10A rereplic = A quantitative high throughput screen for small molecules that induce DNA re-replication in MCF 10a normal breast cells; AID 624296, 2012; MCF 10A DNA re-replication, Hoechst nuclear intensity, 48 h; Potency, µM (highest dose often 46.1 µM), for inactives: at the highest dose activity, positive = re-replication, actives largely listed as activators; 350,000 tested, 2.9% active; note: potency is the fitted concentration of half-maximal effect; % of control where 0% means no effect; nearly all actives have a fitted effect of over 50% in size
IL-1B inflam inh = qHTS for Inhibitors of Inflammasome Signaling: IL-1-beta AlphaLISA Primary Screen; 360,000 tested, 4.7% active; THP-1 LPS/ATP IL-1B secretion, AlphaLISA, 16 h; active compounds read low; activity change, % at 57.5 µM; in the data active = activity change below about -50%; inconclusive = mostly about -30% to -49%; note: % is set by controls: 0 for no effect and ±100 for the full control effect
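Secreted IL-1B measured by AlphaLISA bead assay after 16 h compound exposure of THP-1 cells; compounds (final up to 57.5 uM) added 1 h before LPS (250 ng/mL) and ATP (1.25 mM) stimulation; lower signal means less secretion.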
Chronic BCR inh = qHTS Assay to Find Inhibitors of Chronic Active B-Cell Receptor Signaling. AID 493014, 2011. Potency, µM (titrated, usually from 46.1 µM), for inactives: top-dose activity change, negative = inhibition, usual class: inhibitors. ABC-DLBCL IkBa-CBG/CBR reporter, luminescence ratio, 4 h. 340,000 tested, 0.05% active; active = well fitted inhibition curve with a large enough effect in the signal ratio, with a control signal flat, not every such curve was filed as active; inconclusive = small, poorly fitted or top-dose-only effect, or effect the other way, or a change in a side signal; the % refers to the signal ratio;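 note: potency is the fitted concentration of half-maximal effect; plate controls were basal doxycycline-induced cells for no effect and cells given 10 µM MG132 for full effect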
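Concentration-response series (up to 46 uM) were applied to TMD8 dual-reporter cells for 4 h at 37C with doxycycline. Green/red ratio, after filter-overlap correction, defined %Activity; red signal alone was normalised to basal cells and zero luminescence.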
DT40 TDP1 no CPT = qHTS for Inhibitors of human tyrosyl-DNA phosphodiesterase 1 (TDP1): qHTS in cells in absence of CPT; DT40 Tdp1-/- hTDP1 cells, no CPT, ATP luminescence, 48 h; Potency, µM (doses to about 46.2 µM), for the others: at the top dose activity change, negative = growth inhibition, usual class: inhibitors; 420,000 tested, 15% active; AID 686978, 2013; note: potency is the fitted concentration of half-maximal effect; % is set by controls: 0 for no effect and ±100 for the full control effect; nearly all actives have a fitted effect of over 55% in size
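No-CPT arm: Tdp1-/-;hTDP1 DT40 cells (400/well) plus compounds, incubated ≥48 hr at 37 °C. Readout CellTiter-Glo luminescence.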
SW480 rereplic = A quantitative high throughput screen for small molecules that induce DNA re-replication in SW480 colon adenocarcinoma cells. Potency, µM (top dose mostly 46.1 µM), for inactives: top-dose re-replication activation, most hits filed as activators. 340,000 tested, 1.8% active. AID 624297, 2012. SW480 DNA re-replication, Hoechst DNA content imaging, 48 h; note: potency is the fitted concentration of half-maximal effect; % of control where 0% means no effect; nearly all actives have a fitted effect of over 55% in size
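Image-based DNA-content assay: after two days of treatment, nuclei were labelled with the DNA dye Hoechst and imaged, and hits were compounds raising the count of nuclei showing high fluorescence intensity.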
TDP1 cell CPT = qHTS for Inhibitors of human tyrosyl-DNA phosphodiesterase 1 (TDP1): qHTS in cells in presence of CPT; chicken DT40 Tdp1-/-;hTDP1 cells + 20 nM CPT, ATP luminescence, 48 h; Potency, µM (top dose mostly 46.2 µM), inactives show at the highest dose activity change, negative = growth inhibition, hits mostly inhibitors; 420,000 tested, 12% active; note: potency is the fitted concentration of half-maximal effect; % is set by controls: 0 for no effect and ±100 for the full control effect; nearly all actives have a fitted effect of over 55% in size
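Chicken DT40 Tdp1-/- cells complemented with human TDP1, 400 cells/well, exposed to compounds plus 20 nM camptothecin for at least 48 h at 37 C; viability read as ATP content by CellTiter-Glo luminescence.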
* = called active by the depositor; ? = inconclusive; · = no result given; [ ] = dose if it differs, or a comment. Unless noted, calls come from the whole dose curve; as a rule, active = well fitted curve in the direction sought with a large enough effect; inconclusive = small, poorly fitted or top-dose-only effect, or another doubt; inactive = no such curve, though single readings can be large; an effect the other way counts as inactive or inconclusive.

SMILES | MCF10A rereplic | IL-1B inflam inh | Chronic BCR inh | DT40 TDP1 no CPT | SW480 rereplic | TDP1 cell CPT
COC(=O)c1cccc(NC(=O)C(C)(C)C)c1 | -5% | 28 | 2% | -2% | -4% | -3%
CN(C)S(=O)(=O)c1ccc(/C(O)=C2/C(=O)C(=O)N(CCCN3CCOCC3)C2c2ccncc2)cc1 (centres undefined) | 9% | -15 | · | -7% | -8% | 2%
CCOc1ccccc1NC(=O)CSc1ncnc2c1oc1ccccc12 | -1% | 0 | -2% | ? | 1% | 29µM*
O=C(CSc1nc2c([nH]c3ccccc32)c(=O)n1-c1ccccc1F)Nc1cccc(Cl)c1 | · | · | · | 21µM* | · | ?
CN1CCN(C(=O)C2=NOC3(C2)C(=O)Nc2ccccc23)CC1 (centres undefined) | · | 23 | · | 0% | · | -8%
CC1=NCCN1CCNC(=O)Nc1ccc(C(C)(C)C)cc1 | 3% | 12 | -2% | -23% | 0% | -5%
O=C(NCc1ccco1)c1cc(-c2ccncc2)nc2ccccc12 | -17% | -4 | ? | -12% | 4% | -13%
O=C(NCC1OCCc2ccccc21)c1ccc(NC(=O)c2ccc(Cl)cc2)cc1 (centres undefined) | ? | -5 | -10% | 16µM* | 0% | 23µM*
Cc1cccc(C)c1OCc1cc(C(=O)N2CCN(C3CCCC3)CC2)no1 | 7% | -14 | 4% | ? | -1% | ?
COc1ccc(N2CCN(C(=S)Nc3ccccc3OC)CC2)cc1 | 2% | -16 | 3% | -21% | 1% | 1%
Cc1cc(Cl)c(OCCOCCN2CCCC(C)C2)c(Br)c1 (centres undefined) | ? | -15 | -2% | 16µM* | ? | 29µM*
O=C(c1ccccc1)c1ccc(-n2cnnc2)c([N+](=O)[O-])c1 | 1% | -78* | 2% | ? | -4% | ?
OCCNc1nc(SCc2ccccc2)nc2sc3c(c12)CCC3 | ? | -14 | 23% | 15µM* | -10% | ?
COc1cccc(NC(=O)c2ccc(-c3ccc([N+](=O)[O-])cc3)o2)c1 | -5% | ? | ? | ? | 24% | -29%
O=C(O)CCC(=O)c1ccc2c(c1)OCCO2 | 3% | -1 | -3% | -2% | 2% | -13%
COc1ccccc1NC(=O)Cn1nnc(-c2ccccc2NS(=O)(=O)c2ccccc2)n1 | 7% | 4 | -7% | 18µM* | ? | 13µM*
CCN(CC(=O)Nc1ccc(NC(C)=O)cc1)C(=O)c1ccccc1SCC(=O)N1CCCC1 | 9% | 0 | 6% | -7% | -2% | -21%
CCOC(=O)c1c(C)c(C(=O)NCc2ccc(Cl)cc2)c(C)n1CC | · | · | · | 26µM* | · | ?
Cc1cccc(N2CCN(c3ncnc4onc(C)c34)CC2C)c1 (centres undefined) | · | · | · | 2.3µM* | · | 4.6µM*
CCc1ccccc1Oc1nc(NCCOC)nc2cc(-c3ccccc3)sc12 | · | -25 | · | ? | · | ?
Cc1ccc(NC(=O)CN(C)C(=O)COc2cccc3cccnc23)cc1 | 1% | -6 | -4% | 2.9µM* | 5% | 3.7µM*
C#C[C@]1(O)CC[C@@H]2[C@H]3CCC4=CCCC[C@@H]4[C@@H]3CC[C@@]21C | 10µM* | · | · | · | 2%[20.6 µM] | ·
O=C(O)/C=C/c1ccc(OCc2cccc(F)c2)cc1 | ? | -3 | ? | ? | 4% | ?
COc1cc(-c2nnn(CC(=O)Nc3ccc(OC(F)(F)F)cc3)n2)cc(OC)c1OC | · | · | · | 7.3µM* | · | 21µM*
c1ccc2c(c1)-c1nc3ccccc3cc1C2N1CCCCC1 (centres undefined) | · | 27 | · | 16µM* | · | 16µM*
SMILES | MCF10A rereplic | IL-1B inflam inh | Chronic BCR inh | DT40 TDP1 no CPT | SW480 rereplic | TDP1 cell CPT
O=C1c2cccnc2C(=O)N1Cc1ccc(S(=O)(=O)N2CCN(c3ccccc3)CC2)cc1 | 2% | -18 | -1% | 20% | -2% | -1%
N#Cc1ccc(C(=O)N2CCCCC2c2cc(C(=O)Nc3cccc(C#N)c3)no2)cc1 (centres undefined) | · | -30 | · | ? | · | ?
CC(C)c1ccc(NC(=O)CSC2=Nc3ccccc3C3=NC(CC(=O)NCc4ccc(F)cc4)C(=O)N23)cc1 (centres undefined) | · | · | ? | -11% | · | 1%
c1ccc(-c2nc3c4ccccc4ccn3c2CN2CCCCC2)cc1 | ? | -71* | 2% | 21µM* | 3% | ?
CC(=O)OCC(=O)[C@@]1(O)CC[C@H]2[C@@H]3CCC4=CC(=O)CC[C@]4(C)C3=CC[C@@]21C | · | · | · | -23% | · | 3%
Cc1ccc(CSc2cn(CC(=O)N3CCCCC3)c3ccccc23)cc1 | · | · | · | 23µM* | · | ?
CC(=O)c1cc(NC(=O)c2ccc([N+](=O)[O-])cc2)c(=O)oc1C | 16µM* | -18 | ? | 23µM* | 25% | ?
CCCS(=O)(=O)NC(=O)C1(C)CCN(C(=O)c2cc(F)cc(F)c2)C1 (centres undefined) | · | 19 | · | 8% | · | -63%
CC1CCCN(S(=O)(=O)c2cccc(C(=O)NCCCN3CCCC3=O)c2)C1 (centres undefined) | · | -16 | · | -6% | · | -7%
O=C(CSc1nnc(NCc2ccccc2)s1)NC1CCS(=O)(=O)C1 (centres undefined) | -3% | -6 | 1% | 14% | 5% | 9%
CC(NC(=O)c1c(N)[nH]c(C(=O)c2ccccc2)c1-c1ccccc1Br)c1cccc2ccccc12 (centres undefined) | · | -12 | · | ? | · | ?
CCOc1ccc(NCc2cccn2-c2nnc(N3CCC(C(=O)NCCCN4CCCCC4CC)CC3)s2)cc1 (centres undefined) | ? | -69* | ? | ? | 15% | ?
O=C(N/N=C/c1cccc(O)c1)c1cc(-c2ccc3c(c2)OCO3)n[nH]1 | 14% | -11 | ? | 21µM* | -9% | 21µM*
Cn1nc(-c2ccc(Cl)cc2)cc1NC(=O)Nc1ccccc1 | -2% | -26 | 10% | ? | -30% | -24%
O=C(c1cc([N+](=O)[O-])ccc1N1CCOCC1)N1CCOCC1 | -1% | -7 | -2% | 19% | -10% | -13%
C#CCOCCOCCOCCNc1nc(N2CCN(C(=O)CCCCCCCCCCNC(=O)[C@@H](CCC(=O)O)n3cc(CCCCCN)nn3)CC2)nc(N2CCN(C(=O)CCCCCCCCCCNC(=O)[C@@H](CCC(=O)O)n3cc(CCCCCN)nn3)CC2)n1 | -9% | -13 | -8% | -7% | 0%[9.22 µM] | 21%
